Source: PubChem BioAssay AID492967 (ICCB-Longwood Screening Facility, Harvard Medical School, 2010)
The whole screen tested about 140,000 compounds, of which about 320 (0.23%) were called active. Shown is part of a subset that was picked to be rich in actives. Unmarked numbers belong to inactive results. No stated cut-off is given here; in the data, active means z-score mostly below about -2.9 (no sharp cut-off); inactive means mostly above about -1.9.

System: CapD gamma-glutamyltranspeptidase (Bacillus anthracis Ames Ancestor)
Experiment: Bacillus anthracis CapD inhibitors, primary screen, biochemical, fluorescence intensity (AID 492967)
Conditions: purified CapD enzyme, fluorescence intensity read-out; stronger effect = lower value

| SMILES | z-score |
| --- | --- |
| Cc1ccc(S(=O)(=O)c2cnc(SCC(=O)N3CCCc4ccccc43)[nH]c2=O)cc1 | -0.55 |
| O=C(c1ccccc1)C(O)c1c[nH]c2ccccc12 (configuration not stated) | 0.51 |
| COc1cc2c(C(=O)NCCC(C)C)cn(C)c(=O)c2cc1OC | 0.63 |
| O=C(COc1ncn(-c2ccccc2)n1)N/N=C/c1cc(OCc2ccccc2)cc(OCc2ccccc2)c1 | -1.07 |
| Cc1ccc(NC(=O)c2ccccc2N)cc1C | 29 |
| CCCCCNC(=O)c1ccc2c(c1)[nH]c(=S)n1c3ccccc3nc21 | -0.3 |
| CCOC(=O)C1C(=O)CN(c2ccccc2)C1=O (configuration not stated) | 2.06 |
| CC(=O)c1cc(Cl)cc(Cl)c1OC(=O)c1c(-c2c(Cl)cccc2Cl)noc1C | -0.58 |
| CCCCOc1ccc(C(=O)Nc2ccc3nc(SCC(=O)NCC4CCCO4)sc3c2)cc1 (configuration not stated) | 0.345 |
| COc1ccc([N+](=O)[O-])cc1/C=C1\C(=O)NC(=O)N(c2ccc(Cl)cc2)C1=O | -0.64 |
| Cc1cc(C)nc(N2CCN(C(=O)C(C)(C)C)CC2)n1 | -0.02 |
| C=CCOC(=O)c1cc(-c2ccc(/C=C3/NC(=S)NC3=O)o2)ccc1Cl | 0.96 |
| COc1ccc(/C=C/C(=O)N2CCN(C(c3ccccc3)c3ccccc3)CC2)cc1OC | 4.64 |
| O=C1c2ccccc2C(=O)N1CC1c2ccccc2CCN1S(=O)(=O)c1cccc2nsnc12 (configuration not stated) | -0.52 |
| COc1cc2c(cc1OC)C(c1ccc(Cl)cc1)NC(=O)C2 (configuration not stated) | -0.115 |
| C=CCNC(=S)Nc1ccn(Cc2ccccc2C)n1 | -0.535 |
| COc1cc(C(=O)Nc2c3c(nn2-c2cccc(C)c2C)CS(=O)(=O)C3)cc(OC)c1OC | 0.345 |
| CSc1ccc(-c2ncnn2-c2ccc(Cl)cc2)cc1 | -0.715 |
| O=C(Cn1c2ccccc2c(=O)c2cc(Cl)ccc21)Nc1ccc(OCc2ccccc2)cc1 | 0.395 |
| O=C(C1CCN(S(=O)(=O)c2ccc3[nH]c4c(c3c2)CCCCC4)CC1)N1CCCC1 | -0.165 |
| CC(=O)Nc1ccccc1C(=O)OCC(=O)Nc1nc2ccccc2s1 | -0.695 |
| O=C(NC(=O)N1CCOCC1)c1ccc(S(=O)(=O)N2CCOCC2)cc1 | 0.605 |
| Cc1cccc(-n2nc3c(c2NC(=O)/C=C\c2ccco2)CSC3)c1C | -4.94 (active) |
| O=C(OC1CCCCC1=O)c1ccc(O)cc1 (configuration not stated) | -0.295 |
| O=C(NCCO)c1ccc(/C=N/O)nc1 | 0.075 |
| Cc1nc2ccccc2n1CC1CC1(Cl)Cl (configuration not stated) | -0.66 |
| CC1(C)CC(=O)C(=Cc2c[nH]c3ccccc23)C(=O)C1 | -4.71 (active) |
